The subject of test [1] is PRMT1 (protein arginine N-methyltransferase 1). The test is described as follows: small molecules binding arginine methyltransferase PRMT1 – biochemical, small-molecule microarray, 635 nm fluorescence, primary screen (AID 1088).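 Further: binding of Prmt1 protein to compounds spotted on small-molecule microarray slides.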 To be noted: higher = more signal.
Test [2] in a line: growth effects on S. cerevisiae YJM789 – YJM789 clinical isolate, OD600, 24 h, basal, primary screen (AID 1089).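 Further: growth of clinical yeast isolate S. cerevisiae YJM 789 seeded 1000 cells per well; test concentration not given here.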 The note with it: higher = more signal, called active from +8 up or from −8 down.
Test [3] in a line: S. pombe growth modifiers, basal conditions – strain 972, OD600, 24 h, no modulator, primary screen (AID 1090).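 Further: basal condition with compound alone and no growth modifier present; test concentration not given here.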 The note with it: S. pombe 972 growth, higher = more signal, called active from +8 up or from −8 down.
The nature of test [4]: budding yeast growth modifiers under rapamycin – strain BY4716, OD600, 96 h, primary screen (AID 1091). Further: test concentration not given here. To be noted: S. cerevisiae BY4716 + rapamycin, higher = more signal, called active from +8 up or from −8 down.
Test [5] addresses Torsin-1A-interacting protein 2 (Homo sapiens) (UniProt Q8NFQ8). Briefly: small molecules binding lysate-expressed LULL1 – cell lysate, human LULL1 lysate, 635/667 nm fluorescence, primary screen (AID 1092).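 Further: probe is lysate of COS7 cells overexpressing human LULL1; score merges per-feature 667 nm fluorescence with signal-to-noise.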 The note with it: small-molecule microarray, hLULL1 lysate binding, 635 nm fluorescence; higher = more signal.
Test [6] can be described thus: optical density change of DRC41 E. coli – strain DRC41, OD650, 24 h, E. coli filamentation project, primary screen (AID 1093).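 Further: MC1000 strain lacking acrAB efflux and sulA so SOS filamentation is blocked; test concentration not given here.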 To be noted: E. coli DRC41 growth, higher = more signal, called active from +8 up or from −8 down.
Test [7] in a line: probe aLefty2 binding to arrayed compounds – biochemical, biotinylated probe, 635/667 nm fluorescence, primary screen (AID 1094).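 Further: score merges spot fluorescence near 667 nm with spot signal-to-noise ratio.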 The note with it: small-molecule microarray, higher = more signal.
Test [8] has as its system Noggin (protein binding on small-molecule microarray). The test is described as follows: small molecules binding Noggin protein – biochemical, 635/667 nm fluorescence, primary screen (AID 1095).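 Further: score merges 667 nm feature fluorescence with signal to noise over triplicate slides.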 To be noted: 635 nm fluorescence, higher = more signal.
Test [9] addresses Neurogenic locus notch homolog protein 3 (Homo sapiens) (UniProt Q9UM47). Briefly: small molecules binding NOTCH3 protein – biochemical, 635/667 nm fluorescence, primary screen (AID 1096). The note with it: small-molecule microarray, 635 nm fluorescence, higher = more signal.
A short description of test [10]: probe aEGFR binding to arrayed compounds – biochemical, biotinylated probe, 635/667 nm fluorescence, primary screen (AID 1097).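 Further: probe is a biotinylated anti-EGFR antibody binding compounds printed on slides; score combines fluorescence near 667 nm and signal to noise of each spot.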 To be noted: small-molecule microarray, higher = more signal.
Test [11] has as its system Plasmodium falciparum Sir2 (PF13_0152, Sir2A). Briefly: Plasmodium falciparum Sir2A binding compounds – biochemical, small-molecule microarray, 635 nm fluorescence, primary screen (AID 1098).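 Further: score merges spot fluorescence intensity with its signal-to-noise ratio.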 To be noted: fluorescence 635 nm, higher = more signal.
Test [12] is described as follows: probe aDKK1 binding to arrayed compounds – biochemical, biotinylated probe, 635/667 nm fluorescence, primary screen (AID 1099).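 Further: score merges 667nm spot fluorescence with signal to noise across triplicate slides; reference of the scale not given here.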 The note with it: small-molecule microarray, higher = more signal.
Test [13] is described as follows: probe aCHRDL2 binding to arrayed compounds – biochemical, biotinylated probe, 635/667 nm fluorescence, primary screen (AID 1100). To be noted: small-molecule microarray, higher = more signal.
Test [14] is described as follows: change in splice reporter luminescence, either direction, cell-based, HEK293, spliceosome inhibition project, primary screen (AID 1101).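 Further: HEK293 cells carrying a splicing-competent luciferase reporter gene; test concentration not given here.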 To be noted: HEK293 splicing luciferase reporter, 24 h, higher = more signal, called active from +8 up or from −8 down. On the technique in general: A reporter such as luciferase makes a cellular process visible.
Test [15] concerns the target Fibroblast growth factor 10 (Homo sapiens) (UniProt O15520). The test is described as follows: compounds binding fibroblast growth factor 10 – biochemical, small-molecule microarray, 635 nm fluorescence, primary screen (AID 1102). The note with it: FGF10 binding, fluorescence 635 nm, higher = more signal.
The test system of test [16] is glycogen synthase kinase-3 (GSK3A per assay name; protocol says GSK3B). Briefly: compounds binding glycogen synthase kinase-3 – biochemical, small-molecule microarray, 635 nm fluorescence, GSK3A, primary screen (AID 1103). Further: the record names both GSK3A and GSK3B. To be noted: fluorescence 635 nm, higher = more signal.
Test [17] deals with Epidermal growth factor receptor (Homo sapiens) (UniProt P00533). The test is described as follows: compounds binding epidermal growth factor receptor – biochemical, small-molecule microarray, 635 nm fluorescence, primary screen (AID 1104).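 Further: score merges 667 nm emission intensity with spot signal to noise over triplicate slides.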 To be noted: EGFR binding, higher = more signal.
Test [18] deals with Follistatin-related protein 3 (Homo sapiens) (UniProt O95633). Briefly: compounds binding follistatin-related protein 3 – biochemical, small-molecule microarray, 635 nm fluorescence, primary screen (AID 1105).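 Further: score merges emission near 667 nm and signal to noise per printed spot across three slides.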 The note with it: FSTL3 binding, higher = more signal.
The target in test [19] is Dickkopf-related protein 1 (Homo sapiens) (UniProt O94907). The test is described as follows: small molecules binding DKK1 protein – biochemical, small-molecule microarray, 635 nm fluorescence scan, primary screen (AID 1106).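 Further: score merges emission near 667 nm with signal to noise over three replicate slides.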 To be noted: higher = more signal.
Test [20] deals with Inhibin beta A chain (activin A). Briefly: small molecules binding activin A – biochemical, small-molecule microarray, 635 nm fluorescence scan, primary screen (AID 1107).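 Further: mouse activin A protein probed at 4.33 µg/mL on printed slides; score merges bound-protein fluorescence near 667 nm with spot signal-to-noise.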 The note with it: INHBA, higher = more signal.

Calls of active or inactive are those of the source.

Torsin-1A-interacting protein 2 (Homo sapiens), sequence (Q8NFQ8 whole entry, looked up): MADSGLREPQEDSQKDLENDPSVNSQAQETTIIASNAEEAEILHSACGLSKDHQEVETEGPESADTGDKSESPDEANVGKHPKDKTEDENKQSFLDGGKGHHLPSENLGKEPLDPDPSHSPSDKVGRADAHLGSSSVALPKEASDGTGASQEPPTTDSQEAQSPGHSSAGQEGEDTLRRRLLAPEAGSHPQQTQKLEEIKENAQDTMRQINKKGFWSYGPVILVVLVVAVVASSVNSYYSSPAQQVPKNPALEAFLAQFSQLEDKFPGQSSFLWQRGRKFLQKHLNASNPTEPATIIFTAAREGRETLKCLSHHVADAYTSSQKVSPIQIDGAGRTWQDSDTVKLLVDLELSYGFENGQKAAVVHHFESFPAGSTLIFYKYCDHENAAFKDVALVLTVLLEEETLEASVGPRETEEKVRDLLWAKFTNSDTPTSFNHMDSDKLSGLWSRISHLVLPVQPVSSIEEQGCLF
Neurogenic locus notch homolog protein 3 (Homo sapiens), sequence (Q9UM47 whole entry, looked up): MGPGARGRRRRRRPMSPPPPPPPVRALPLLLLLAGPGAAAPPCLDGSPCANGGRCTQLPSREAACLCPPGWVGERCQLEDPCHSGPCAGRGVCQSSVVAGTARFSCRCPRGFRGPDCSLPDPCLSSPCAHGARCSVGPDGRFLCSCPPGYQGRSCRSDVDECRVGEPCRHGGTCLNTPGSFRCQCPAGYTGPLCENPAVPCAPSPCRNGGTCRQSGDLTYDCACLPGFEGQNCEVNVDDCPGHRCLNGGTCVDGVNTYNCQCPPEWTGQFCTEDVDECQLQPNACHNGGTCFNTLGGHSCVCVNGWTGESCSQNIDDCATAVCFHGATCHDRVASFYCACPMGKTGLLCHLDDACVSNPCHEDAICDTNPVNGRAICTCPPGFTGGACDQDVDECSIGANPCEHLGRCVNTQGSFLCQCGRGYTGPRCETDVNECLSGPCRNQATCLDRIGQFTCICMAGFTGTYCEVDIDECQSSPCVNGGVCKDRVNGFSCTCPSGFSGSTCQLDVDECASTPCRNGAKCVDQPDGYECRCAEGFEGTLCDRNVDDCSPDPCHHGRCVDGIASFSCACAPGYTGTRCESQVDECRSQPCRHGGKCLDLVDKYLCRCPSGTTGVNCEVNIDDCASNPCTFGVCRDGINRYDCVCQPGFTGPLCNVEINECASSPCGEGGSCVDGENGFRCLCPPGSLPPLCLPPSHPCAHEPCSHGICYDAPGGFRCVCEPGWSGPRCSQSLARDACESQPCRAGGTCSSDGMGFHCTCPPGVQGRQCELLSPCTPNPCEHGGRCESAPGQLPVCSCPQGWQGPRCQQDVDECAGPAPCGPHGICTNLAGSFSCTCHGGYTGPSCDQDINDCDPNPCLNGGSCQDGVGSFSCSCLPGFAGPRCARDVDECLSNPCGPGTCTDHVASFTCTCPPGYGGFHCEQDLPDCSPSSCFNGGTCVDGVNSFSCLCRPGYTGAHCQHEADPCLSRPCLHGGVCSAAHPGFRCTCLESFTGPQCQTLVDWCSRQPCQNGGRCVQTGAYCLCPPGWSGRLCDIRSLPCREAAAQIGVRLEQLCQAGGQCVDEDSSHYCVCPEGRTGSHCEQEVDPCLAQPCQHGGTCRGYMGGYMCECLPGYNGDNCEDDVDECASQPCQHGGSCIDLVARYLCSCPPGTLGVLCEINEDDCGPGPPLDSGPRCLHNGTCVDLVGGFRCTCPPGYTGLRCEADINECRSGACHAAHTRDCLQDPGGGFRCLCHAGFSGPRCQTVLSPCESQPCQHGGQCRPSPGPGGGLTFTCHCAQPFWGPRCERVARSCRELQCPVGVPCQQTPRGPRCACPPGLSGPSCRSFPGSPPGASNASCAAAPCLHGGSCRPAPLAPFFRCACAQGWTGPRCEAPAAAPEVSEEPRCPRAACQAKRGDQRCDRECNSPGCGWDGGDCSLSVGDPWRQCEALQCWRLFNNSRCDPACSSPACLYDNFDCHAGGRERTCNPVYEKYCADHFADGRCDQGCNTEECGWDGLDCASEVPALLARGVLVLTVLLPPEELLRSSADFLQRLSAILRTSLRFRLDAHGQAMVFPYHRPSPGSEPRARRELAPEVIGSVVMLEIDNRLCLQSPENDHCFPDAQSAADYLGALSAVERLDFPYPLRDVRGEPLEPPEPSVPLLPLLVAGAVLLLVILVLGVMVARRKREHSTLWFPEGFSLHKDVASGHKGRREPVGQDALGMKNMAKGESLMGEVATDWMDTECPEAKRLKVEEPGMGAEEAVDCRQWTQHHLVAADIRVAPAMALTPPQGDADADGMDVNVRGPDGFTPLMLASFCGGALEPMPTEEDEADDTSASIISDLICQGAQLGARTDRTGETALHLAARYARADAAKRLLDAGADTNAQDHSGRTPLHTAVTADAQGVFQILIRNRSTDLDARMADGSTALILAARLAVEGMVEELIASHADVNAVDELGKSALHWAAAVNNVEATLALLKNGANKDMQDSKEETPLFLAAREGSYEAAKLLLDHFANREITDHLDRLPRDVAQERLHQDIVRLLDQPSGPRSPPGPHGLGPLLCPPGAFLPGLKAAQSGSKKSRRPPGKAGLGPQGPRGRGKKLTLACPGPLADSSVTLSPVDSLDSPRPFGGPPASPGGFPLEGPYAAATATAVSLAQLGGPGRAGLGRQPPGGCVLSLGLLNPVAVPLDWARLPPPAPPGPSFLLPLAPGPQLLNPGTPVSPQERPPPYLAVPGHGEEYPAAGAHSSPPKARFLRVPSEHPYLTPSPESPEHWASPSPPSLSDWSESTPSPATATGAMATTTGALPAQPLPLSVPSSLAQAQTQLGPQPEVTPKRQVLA
Follistatin-related protein 3 (Homo sapiens), sequence (O95633 whole entry, looked up): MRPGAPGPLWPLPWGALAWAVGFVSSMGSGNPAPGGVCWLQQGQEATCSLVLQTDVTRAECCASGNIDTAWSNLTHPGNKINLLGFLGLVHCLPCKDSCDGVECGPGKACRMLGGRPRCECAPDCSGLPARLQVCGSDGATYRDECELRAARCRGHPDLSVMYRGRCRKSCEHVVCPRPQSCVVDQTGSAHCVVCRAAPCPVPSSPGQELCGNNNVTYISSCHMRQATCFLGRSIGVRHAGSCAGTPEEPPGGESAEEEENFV
Dickkopf-related protein 1 (Homo sapiens), sequence (O94907 whole entry, looked up): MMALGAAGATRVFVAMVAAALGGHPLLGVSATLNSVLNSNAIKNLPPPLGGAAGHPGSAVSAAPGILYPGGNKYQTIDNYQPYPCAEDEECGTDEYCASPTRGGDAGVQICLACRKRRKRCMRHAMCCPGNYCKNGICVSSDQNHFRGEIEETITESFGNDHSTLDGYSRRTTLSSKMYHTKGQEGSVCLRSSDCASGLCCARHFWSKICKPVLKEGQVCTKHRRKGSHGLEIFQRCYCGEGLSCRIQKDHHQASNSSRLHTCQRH
Fibroblast growth factor 10 (Homo sapiens), sequence (O15520 whole entry, looked up): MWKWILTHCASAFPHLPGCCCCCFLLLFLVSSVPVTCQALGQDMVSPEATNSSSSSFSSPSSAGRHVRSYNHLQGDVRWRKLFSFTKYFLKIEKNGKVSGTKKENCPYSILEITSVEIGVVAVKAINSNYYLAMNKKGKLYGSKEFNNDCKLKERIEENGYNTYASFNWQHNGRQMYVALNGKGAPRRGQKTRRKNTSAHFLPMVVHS
Epidermal growth factor receptor (Homo sapiens), sequence (P00533 whole entry, looked up): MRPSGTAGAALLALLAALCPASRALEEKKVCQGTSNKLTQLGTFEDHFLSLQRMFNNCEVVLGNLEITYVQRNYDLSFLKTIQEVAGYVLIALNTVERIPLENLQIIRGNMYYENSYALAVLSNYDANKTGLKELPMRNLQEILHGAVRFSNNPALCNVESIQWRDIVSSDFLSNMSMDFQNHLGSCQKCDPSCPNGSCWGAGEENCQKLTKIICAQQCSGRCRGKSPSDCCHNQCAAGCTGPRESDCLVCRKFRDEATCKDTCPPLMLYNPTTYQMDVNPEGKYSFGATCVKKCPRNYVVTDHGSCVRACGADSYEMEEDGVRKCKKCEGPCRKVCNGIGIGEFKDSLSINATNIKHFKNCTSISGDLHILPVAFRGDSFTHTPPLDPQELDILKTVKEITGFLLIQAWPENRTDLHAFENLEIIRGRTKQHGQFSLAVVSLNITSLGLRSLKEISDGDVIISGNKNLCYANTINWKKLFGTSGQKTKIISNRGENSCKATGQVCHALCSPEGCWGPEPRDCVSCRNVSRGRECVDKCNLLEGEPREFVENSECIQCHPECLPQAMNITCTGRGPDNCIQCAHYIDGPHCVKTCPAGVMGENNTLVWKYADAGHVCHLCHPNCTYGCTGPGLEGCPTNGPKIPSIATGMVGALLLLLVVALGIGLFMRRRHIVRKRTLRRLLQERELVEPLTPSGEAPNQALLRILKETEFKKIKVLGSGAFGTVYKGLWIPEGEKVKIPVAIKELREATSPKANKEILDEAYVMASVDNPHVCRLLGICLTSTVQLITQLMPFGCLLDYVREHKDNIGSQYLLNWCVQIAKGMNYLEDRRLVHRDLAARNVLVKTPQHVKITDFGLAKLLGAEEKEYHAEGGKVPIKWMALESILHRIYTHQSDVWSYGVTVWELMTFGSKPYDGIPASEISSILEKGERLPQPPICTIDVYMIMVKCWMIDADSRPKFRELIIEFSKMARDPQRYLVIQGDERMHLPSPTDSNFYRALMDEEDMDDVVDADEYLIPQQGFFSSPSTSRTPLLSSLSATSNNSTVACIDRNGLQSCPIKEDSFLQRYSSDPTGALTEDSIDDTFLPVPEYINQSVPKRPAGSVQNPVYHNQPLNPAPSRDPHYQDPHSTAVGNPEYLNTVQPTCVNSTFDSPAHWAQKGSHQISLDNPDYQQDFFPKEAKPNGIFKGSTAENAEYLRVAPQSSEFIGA

Turning to `C#CCNC(/C=C/c1ccccc1)CO` (stereo not given), the composite z-score in test [1] is 0.142; in test [5] it was 0.0064; in test [7] it was -0.0668; in [8], 0.381; in test [9] it was 0.447; in test [10], -0.135. For the same compound, the composite z-score is 0.0921 in [11]; -0.234 in test [12]; -0.565 in test [13]; 0.311 in test [15]; 0.149 in test [16]; 0.553 in test [17]. The composite z-score in [18] turned out to be 0.326; in [19] it was 0.545; in [20], 0.394. Also, the z-score in [2] is 1.11 (inactive); in [3] it was 0.64 (inactive); in test [4] it was 1.24 (inactive); in [6], -0.852 (inactive); in test [14], 0.00978 (inactive).
In the case of `CCN1C(C)=C(C(=O)OC)[C@@H](c2ccccc2)N2C(=O)[C@](O)(C(=O)OC)[C@@H](c3ccccc3)C(C(=O)c3ccccc3)=C12`, the composite z-score is 0.481 in [1]; 1.41 in [5]; -0.132 in test [7]; 0.416 in test [8]; 0.685 in test [9]; 0.0255 in test [10]. Further, the composite z-score in test [11] is 0.689; in [12], 0.0153; in [13] it was -0.396; in test [15], 0.436; in [16] it was 0.779; in test [17] it was 0.385. For the same compound, the composite z-score in test [18] was 0.363; in [19], 0.812; in test [20] it was -0.411. Also, the z-score in test [2] was -0.59 (inactive); in test [3], -4.98 (inactive); in test [4], -0.714 (inactive); in test [6], 1.43 (inactive); in test [14], -2.45 (inactive).
In the case of `CCOC(=O)C[C@H]1[C@H](OC(=O)c2cc3ccccc3oc2=O)[C@@H](NC(=O)C2CCCCC2)c2cc(OCCCO)ccc2N1C(=O)c1ccc2ccccc2n1`, the composite z-score in test [1] is 1.06; in test [5], 1.17; in test [7], -0.124; in test [8], 0.87; in test [9], 1.02; in test [10], -0.154. Besides, the composite z-score in test [11] is 0.631; in test [12] it was -0.245; in [13], -0.273; in test [15], 0.68; in test [16], 0.413; in test [17], 0.258. For the same compound, the composite z-score in test [18] came out at 1.08; in [19] it was 0.493; in test [20], 0.304. The z-score was 0.152 (inactive) in test [2]; 0.802 (inactive) in test [3]; 1.29 (inactive) in test [4]; -0.865 (inactive) in [6]; -0.34 (inactive) in [14].
Turning to `C[C@@H]1CC[C@H]2C(=O)N3[C@@H](CC[C@@H](C)[C@@H]3c3cccc(N4CCOCC4)c3)C(=O)N2[C@H]1c1cccc(N2CCOCC2)c1`, the composite z-score was 0.52 in test [1]; 0.44 in test [5]; -0.275 in [7]; 0.252 in test [8]; 0.464 in test [9]; -0.012 in test [10]. In addition, the composite z-score came out at 1.15 in test [11]; 0.335 in [12]; 0.189 in [13]; 0.37 in test [15]; 0.513 in [16]; 0.224 in test [17]. Moreover, the composite z-score in test [18] was 1.12; in test [19], 1.82; in test [20], 0.866. Further, the z-score in test [2] was 0.123 (inactive); in [3] it was 0.132 (inactive); in [4] it was 0.651 (inactive); in [6], 0.593 (inactive); in test [14], -0.188 (inactive).
Take `C[N+](C)(C)CCCCNC(=O)[C@@H]1C[C@@H]2C(=O)N3CCC[C@H]3C(=O)N2[C@@H]1c1cccc(OCCO)c1`: the composite z-score in test [1] is 0.869; in [5] it was 0.381; in [7], -0.123; in test [8] it was 1.64; in test [9], 0.751; in test [10], 0.0051. For the same compound, the composite z-score in test [11] is 0.577; in test [12] it was -0.222; in [13] it was -0.0397; in test [15], 0.455; in [16], 0.249; in [17], 0.495. Besides, the composite z-score in [18] turned out to be 1.45; in [19], 1.44; in [20], 0.0648. Also, the z-score is -1.09 (inactive) in [2]; -1.74 (inactive) in test [3]; -2.42 (inactive) in test [4]; 1.54 (inactive) in test [6]; 0.0434 (inactive) in [14].

The record behind these values is PubChem BioAssay.
